“And” between values parts separate entries of the source, which are not always exact repeats. Equal entries are not always repeated. Values without a mark were called inactive. Entries that show only a call come without a potency. The source made the active and inactive calls. Unless noted, the call rests on the fitted dose curve; in most records, active means well fitted curve in the direction sought with a large enough effect in the repeat runs; inconclusive means weak or mixed curves; inactive means no such curve, though single readings can be large; an effect the other way counts as inactive or inconclusive.
Experiments:
[1] = qHTS assay for small molecule agonists of the p53 signaling pathway (AID 651631; calls by dose curve; further: nearly all actives have a fitted effect of over 15% in size; further: potency means the concentration at half of the fitted maximal effect)
In short: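 Agonist mode screen using a stably integrated beta-lactamase gene under p53 response elements in HCT-116 cells. Compound exposure lasts 16 h at 37 °C; fluorescence intensity is measured following 2 h FRET substrate loading.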

[2] = qHTS assay for small molecule agonists of the p53 signaling pathway - cell viability (AID 651633; calls by dose curve;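 further: p53RE-bla HCT reporter cells with a stable beta-lactamase p53 reporter; series mostly up to about 83 µM; nearly all actives have a fitted effect of over 30% in size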)
In short: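 p53RE-bla cells were treated with compound for 16 hours at 37 C. Cytotoxicity was then measured as CellTiter-Glo luminescence after 30 min at room temperature.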

[3] = qHTS assay to test for compound auto fluorescence at 590 nm (red) in HepG2 cells (AID 720674)
In short: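 Fluorescence at 590 nm emission following 540 nm excitation was recorded from HepG2 wells one hour after compound transfer, with DMSO-only wells as vehicle and Rose Bengal sodium equivalency as the scale.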

[4] = qHTS assay to test for compound auto fluorescence at 460 nm (blue) in HEK293 cells (AID 720678)
In short: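 After cell attachment (4-5 hr, 37C), compounds were pinned onto HEK293 monolayers in 10% dialyzed FBS medium. The blue channel (405/460 nm) was read following overnight culture. Equivalency was calculated against triamterene.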

[5] = qHTS assay to test for compound auto fluorescence at 590 nm (red) in HEK293 cell free culture (AID 720683)
In short: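 Cell-free wells of DMEM with 10% FBS received compound, and intrinsic fluorescence was read at excitation/emission 540/590 nm. Values expressed as equivalence to Rose Bengal sodium.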

[6] = qHTS assay to identify small molecule antagonists of the glucocorticoid receptor (GR) signaling pathway - cell viability counter screen (AID 720693); further: nearly all actives have a fitted effect of over 55% in size
[7] = qHTS assay for identifying genotoxic compounds that show differential cytotoxicity against isogenic chicken DT40 cell lines with known DNA damage response pathways - wild type cell line (AID 743012); further: nearly all actives have a fitted effect of over 60% in size; further: potency means the concentration at half of the fitted maximal effect
In short: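 300 wt DT40 cells/well; cpd (DMSO) pintool-transferred after ~0.5 h at 37 C/5% CO2; 40 h incubation; CellTiter-Glo added, 30 min RT; luminescence read.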

[8] = qHTS assay for identifying genotoxic compounds that show differential cytotoxicity against isogenic chicken DT40 cell lines with known DNA damage response pathways - Rev3 mutant cell line (AID 743014); further: nearly all actives have a fitted effect of over 55% in size; further: potency means the concentration at half of the fitted maximal effect
[9] = molecular target: Estrogen receptor (Homo sapiens) (UniProt P03372); assay: qHTS assay to identify small molecule antagonists of the estrogen receptor alpha (ER-alpha) signaling pathway (AID 743069; active means well fitted curve in the direction sought with a large enough effect in the signal ratio in the repeat runs, not every such curve was filed as active; inconclusive means weak or mixed curves, or effect the other way; inactive means no such curve, though single readings can be large or run the other way; the % refers to the signal ratio)
Chain of Estrogen receptor (Homo sapiens) (P03372 whole entry, looked up): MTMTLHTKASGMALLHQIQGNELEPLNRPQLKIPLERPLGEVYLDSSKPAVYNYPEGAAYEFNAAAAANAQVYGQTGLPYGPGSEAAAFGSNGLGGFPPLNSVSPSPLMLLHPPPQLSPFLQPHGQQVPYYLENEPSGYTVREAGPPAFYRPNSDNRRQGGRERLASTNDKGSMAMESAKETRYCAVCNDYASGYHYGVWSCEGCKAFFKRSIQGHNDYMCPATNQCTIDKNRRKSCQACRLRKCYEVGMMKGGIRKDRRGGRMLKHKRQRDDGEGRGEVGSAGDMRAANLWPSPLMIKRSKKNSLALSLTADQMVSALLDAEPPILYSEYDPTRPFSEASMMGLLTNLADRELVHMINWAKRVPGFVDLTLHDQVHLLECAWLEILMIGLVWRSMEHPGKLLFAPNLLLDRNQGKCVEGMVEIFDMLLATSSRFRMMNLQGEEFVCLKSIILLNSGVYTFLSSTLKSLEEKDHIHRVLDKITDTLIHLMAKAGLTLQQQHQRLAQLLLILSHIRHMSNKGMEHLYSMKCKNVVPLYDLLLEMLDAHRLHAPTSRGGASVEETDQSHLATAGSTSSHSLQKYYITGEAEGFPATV
In short: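 Beta-lactamase FRET fluorescence is read after 2 hr at room temperature with LiveBLAzer B/G substrate. Before that, ER-alpha-bla HEK293 cells sit 4 hr after plating, then receive compound plus 17beta-estradiol and incubate 18 hr at 37C.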

[10] = molecular target: Estrogen receptor (Homo sapiens) (UniProt P03372); assay: qHTS assay to identify small molecule agonists of the estrogen receptor alpha (ER-alpha) signaling pathway (AID 743075; calls by dose curve;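 further: HEK293 GripTite cells with ER-alpha and UAS-driven beta-lactamase reporter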; further: potency means the concentration at half of the fitted maximal effect)
[11] = molecular target: Estrogen receptor (Homo sapiens) (UniProt P03372); assay: qHTS assay to identify small molecule agonists of the estrogen receptor alpha (ER-alpha) signaling pathway using the BG1 cell line (AID 743079); further: nearly all actives have a fitted effect of over 20% in size; further: potency means the concentration at half of the fitted maximal effect
[12] = qHTS assay to identify small molecule antagonists of the estrogen receptor alpha (ER-alpha) signaling pathway using the BG1 cell line (AID 743080; calls by dose curve;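 further: BG1 cells stimulated with 17beta-estradiol alongside compound; series mostly up to about 70 µM; nearly all actives have a fitted effect of over 25% in size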)
In short: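 Seeding, 24 h rest, compound transfer from DMSO, 17beta-estradiol addition, 21.5 h incubation, CellTiter-Fluor (30 min, 37 C), then ONE-Glo (30 min, room temperature): this sequence was run on BG1-Luc-4E2 reporter cells.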

[13] = qHTS assay to identify small molecule phospholipidosis (PLD) inducers (AID 1259344; active means well fitted curve in the direction sought with a large enough effect; inconclusive means small, poorly fitted or top-dose-only effect, or another doubt; inactive means no such curve, though single readings can be large; an effect the other way counts as inactive or inconclusive)
In short: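 Read-out is LipidTOX Red fluorescence (ex 595/em 615) imaged in HepG2 cells after 24 h compound exposure at 37 C, with Hoechst nuclear counterstain (ex 352/em 461) allowing per-cell normalisation.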

[14] = qHTS assay for small molecule disruptors of the mitochondrial membrane potential - cell viability (AID 720634; calls by dose curve;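 further: human HepG2 liver cancer cells; series mostly up to about 83 µM; nearly all actives have a fitted effect of over 20% in size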)
In short: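 Same-well counter-screen: following the MMP dye addition, CellTiter-Glo was added to 1 hr compound-treated HepG2 cells and luminescence read after 30 min at room temperature.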

[15] = qHTS assay to identify small molecule antagonists of the androgen receptor (AR) signaling pathway - cell viability counter screen (AID 743033; further: nearly all actives have a fitted effect of over 45% in size)
[16] = qHTS assay to identify small molecule antagonists of the androgen receptor (AR) signaling pathway using the MDA cell line - cell viability counter screen (AID 743041; further: nearly all actives have a fitted effect of over 45% in size)
In short: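 Cytotoxicity counter screen: MDA-kb2 AR-luc cells, compound + R1881, 16 h, 37C, 0% CO2; CellTiter-Fluor added at 15.5 h, fluorescence read after 30 min.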

[17] = qHTS assay to identify small molecule antagonists of the estrogen receptor alpha (ER-alpha) signaling pathway using the BG1 cell line - cell viability counter screen (AID 743081);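 further: compound given together with 17beta-estradiol as the ER stimulus; series mostly up to about 70 µM; nearly all actives have a fitted effect of over 45% in size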
[18] = qHTS assay for small molecule disruptors of the mitochondrial membrane potential (AID 720635); further: potency means the concentration at half of the fitted maximal effect
In short: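 HepG2 cells exposed to compound 1 hr at 37C, then Mito-MPS dye 30 min. Ratio read of aggregate (540/590 nm) versus monomer (490/535 nm) fluorescence.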

[19] = molecular target: Glucocorticoid receptor (Homo sapiens) (UniProt P04150); assay: qHTS assay to identify small molecule agonists of the glucocorticoid receptor (GR) signaling pathway (AID 720691; active means well fitted activation curve with a large enough effect in the signal ratio in the repeat runs, not every such curve was filed as active; inconclusive means weak or mixed curves, or effect the other way; inactive means no such curve, though single readings can be large or run the other way; the % refers to the signal ratio)
Chain of Glucocorticoid receptor (Homo sapiens) (P04150 whole entry, looked up): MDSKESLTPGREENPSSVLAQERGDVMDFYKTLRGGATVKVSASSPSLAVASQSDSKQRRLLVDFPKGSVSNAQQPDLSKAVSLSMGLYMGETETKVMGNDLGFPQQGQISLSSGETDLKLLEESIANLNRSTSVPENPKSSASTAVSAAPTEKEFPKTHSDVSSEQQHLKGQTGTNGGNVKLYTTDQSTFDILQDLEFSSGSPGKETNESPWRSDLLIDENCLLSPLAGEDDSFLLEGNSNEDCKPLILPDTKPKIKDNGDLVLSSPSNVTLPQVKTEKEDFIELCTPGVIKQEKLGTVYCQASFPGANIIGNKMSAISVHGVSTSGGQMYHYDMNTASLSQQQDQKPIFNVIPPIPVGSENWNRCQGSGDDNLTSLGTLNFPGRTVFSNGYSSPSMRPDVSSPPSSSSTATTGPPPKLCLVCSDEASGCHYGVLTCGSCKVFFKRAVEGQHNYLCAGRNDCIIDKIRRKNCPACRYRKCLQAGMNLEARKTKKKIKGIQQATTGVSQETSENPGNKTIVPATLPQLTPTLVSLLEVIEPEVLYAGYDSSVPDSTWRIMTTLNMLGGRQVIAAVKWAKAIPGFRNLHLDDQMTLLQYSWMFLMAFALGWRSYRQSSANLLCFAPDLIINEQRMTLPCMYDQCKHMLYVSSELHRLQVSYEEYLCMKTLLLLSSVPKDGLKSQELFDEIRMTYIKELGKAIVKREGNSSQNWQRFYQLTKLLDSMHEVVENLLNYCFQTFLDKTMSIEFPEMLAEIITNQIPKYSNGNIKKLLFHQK
In short: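 A HeLa cervical cancer line expressing GR and a glucocorticoid response element-driven beta-lactamase gene is treated with compounds for 18 h; LiveBLAzer B/G FRET substrate is then applied and fluorescence read.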

[20] = molecular target: Peroxisome proliferator-activated receptor gamma (Homo sapiens) (UniProt P37231); assay: qHTS assay to identify small molecule agonists of the peroxisome proliferator-activated receptor gamma (PPARg) signaling pathway (AID 743094; active means well fitted activation curve with a large enough effect in the signal ratio in the repeat runs, not every such curve was filed as active; inconclusive means weak or mixed curves, or effect the other way; inactive means no such curve, though single readings can be large or run the other way; the % refers to the signal ratio)
Chain of Peroxisome proliferator-activated receptor gamma (Homo sapiens) (P37231 whole entry, looked up): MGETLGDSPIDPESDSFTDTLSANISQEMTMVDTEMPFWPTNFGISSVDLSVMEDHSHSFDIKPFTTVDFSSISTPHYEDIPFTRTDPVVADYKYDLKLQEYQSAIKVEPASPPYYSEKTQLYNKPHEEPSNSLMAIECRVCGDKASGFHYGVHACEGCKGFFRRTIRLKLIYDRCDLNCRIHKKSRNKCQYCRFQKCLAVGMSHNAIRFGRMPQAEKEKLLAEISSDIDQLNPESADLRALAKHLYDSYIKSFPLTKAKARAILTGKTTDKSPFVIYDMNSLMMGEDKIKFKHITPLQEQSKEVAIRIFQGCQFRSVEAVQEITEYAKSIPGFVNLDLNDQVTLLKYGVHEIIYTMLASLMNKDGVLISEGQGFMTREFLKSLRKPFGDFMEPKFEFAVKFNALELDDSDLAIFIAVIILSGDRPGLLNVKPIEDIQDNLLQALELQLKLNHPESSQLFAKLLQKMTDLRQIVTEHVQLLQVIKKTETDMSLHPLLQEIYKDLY
In short: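 Cell-based bla reporter, HEK293H background, PPARg-driven UAS. Pre-incubation 5 h, 37C, 5% CO2. Compound 17 h, 37C. Substrate 1 h RT; fluorescence.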

CC(C)[C@H]1C(=O)N2CCC[C@H]2[C@]2(O)O[C@](NC(=O)[C@@H]3C[C@@H]4c5cccc6[nH]cc(c56)C[C@H]4N(C)C3)(C(C)C)C(=O)N12
Potency [1]: inactive
Potency [2]: inactive
outcome [3]: inactive
Potency [4]: inactive
outcome [5]: inactive
Potency [6]: inactive
Potency [7]: 29.8 µM (active)
Potency [8]: 29.8 µM (active)
Potency [9]: inactive
Potency [10]: inactive
Potency [11]: 11.9 µM (active)
Potency [12]: inactive
Potency [13]: inactive

CCN(CC)C(=O)N[C@H]1C[C@@H]2c3cccc4[nH]cc(c34)C[C@H]2N(C)C1
Potency [1]: inactive
Potency [2]: inactive
Potency [14]: inactive
outcome [3]: inactive
outcome [5]: inactive
Potency [6]: inactive
Potency [15]: inactive
Potency [16]: inactive
Potency [17]: inactive
Potency [13]: inactive

CCN1C[C@]2(COC)[C@H](O)C[C@H](OC)[C@@]34[C@@H]5C[C@@]6(O)[C@H](OC(=O)c7ccccc7)[C@@H]5[C@@](OC(C)=O)([C@@H]([C@H](OC)[C@H]23)[C@@H]14)[C@@H](O)[C@@H]6OC
Potency [1]: inactive
Potency [2]: inactive
Potency [18]: inactive
outcome [3]: inactive
Potency [4]: inactive
Potency [6]: inactive
Potency [7]: inactive
Potency [8]: inactive
Potency [9]: inactive
Potency [10]: inactive
Potency [11]: inactive
Potency [12]: inactive
Potency [17]: inactive
Potency [13]: inactive

CCC1(c2ccccc2)C(=O)NC(=O)N(C(=O)c2ccccc2)C1=O (configuration not stated)
Potency [2]: inactive
Potency [14]: inactive
Potency [18]: 23.7 µM (active)
outcome [3]: inactive
Potency [4]: inactive
Potency [19]: inactive
Potency [6]: inactive
Potency [7]: inactive
Potency [8]: inactive
Potency [15]: inactive
Potency [16]: inactive
Potency [13]: inactive

Oc1ccc2c3c1O[C@H]1[C@@H](O)CC[C@@]4(O)[C@@H](C2)N(CC2CCC2)CC[C@]314
Potency [2]: inactive
Potency [14]: inactive
outcome [3]: inactive
outcome [5]: inactive
Potency [19]: inactive
Potency [6]: inactive
Potency [8]: inactive
Potency [15]: inactive
Potency [16]: inactive
Potency [10]: inactive
Potency [11]: inactive
Potency [17]: inactive
Potency [20]: inactive
Potency [13]: inactive

Oc1ccc2c3c1O[C@H]1[C@@H](O)C=C[C@H]4[C@H](C2)NCC[C@@]341
Potency [1]: inactive
Potency [2]: inactive
outcome [3]: inactive
outcome [5]: inactive
Potency [6]: inactive
Potency [7]: inactive
Potency [8]: inactive
Potency [16]: inactive
Potency [17]: inactive
Potency [13]: inactive

CCC1C(C)=NN=C(c2ccc(OC)c(OC)c2)c2cc(OC)c(OC)cc21 (configuration not stated)
Potency [1]: inactive
Potency [2]: inactive
outcome [3]: inactive
Potency [4]: inactive
outcome [5]: inactive
Potency [7]: inactive
Potency [16]: inactive
Potency [10]: inactive
Potency [11]: inactive
Potency [12]: inactive
Potency [17]: inactive
Potency [20]: inactive
Potency [13]: inactive

C[C@]12CC[C@@H]3c4ccc(OC(=O)N(CCCl)CCCl)cc4CC[C@H]3[C@@H]1CC[C@@H]2OP(=O)(O)O
Potency [1]: 7.5 µM (active) and 29.8 µM (active)
Potency [2]: inactive
Potency [14]: inactive
Potency [18]: inactive
outcome [3]: inactive
outcome [5]: inactive
Potency [19]: inactive
Potency [6]: inactive
Potency [7]: inactive
Potency [8]: inactive
Potency [15]: inactive
Potency [10]: 21.3 nM [inconclusive] (active) and 16.9 nM [inconclusive] (active)
Potency [11]: 4.7 nM (active) and 16.8 nM (active)
Potency [12]: inactive
Potency [17]: inactive
Potency [13]: inactive

Clc1ccc(C(Cn2ccnc2)OCc2csc3c(Cl)cccc23)c(Cl)c1 (configuration not stated)
Potency [14]: inactive
outcome [3]: inactive
Potency [4]: inactive
outcome [5]: inactive
Potency [7]: 12.7 µM (active)
Potency [16]: inactive
Potency [12]: inactive
Potency [17]: inactive
Potency [20]: inactive
Potency [13]: inactive

From PubChem BioAssay (Tox21)
